Source: PubChem
Compounds with a hit are over-represented: about 27% of the library has one in this group of screens.
sEH inh – inhibitors of human soluble epoxide hydrolase. P34913. recombinant human sEH enzymatic activity assay. inhibition, % at 2 µM. hit rate 0.34% among 91,000; in the data active = inhibition above about 80%
Target sequence (P34913 whole entry, looked up): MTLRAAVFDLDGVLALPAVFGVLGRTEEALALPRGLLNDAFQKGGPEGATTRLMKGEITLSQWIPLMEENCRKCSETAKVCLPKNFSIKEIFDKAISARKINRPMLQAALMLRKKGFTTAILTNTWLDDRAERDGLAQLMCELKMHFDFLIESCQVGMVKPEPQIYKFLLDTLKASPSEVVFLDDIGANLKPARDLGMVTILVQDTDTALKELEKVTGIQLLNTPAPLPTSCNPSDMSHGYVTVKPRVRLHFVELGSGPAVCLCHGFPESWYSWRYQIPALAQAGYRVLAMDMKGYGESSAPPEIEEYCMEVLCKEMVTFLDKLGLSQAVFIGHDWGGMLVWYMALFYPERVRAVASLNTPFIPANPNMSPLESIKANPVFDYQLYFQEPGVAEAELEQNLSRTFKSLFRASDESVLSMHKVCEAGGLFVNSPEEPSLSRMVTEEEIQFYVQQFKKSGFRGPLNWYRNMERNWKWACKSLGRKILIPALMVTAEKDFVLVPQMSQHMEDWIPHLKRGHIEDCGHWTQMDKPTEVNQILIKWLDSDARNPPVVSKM
CYP2C9 activ – increases human cytochrome P450 2C9 activity | activation factor at 5 µM | P11712 | AID 1024 | hit rate 1.4% among 96,000 | recombinant CYP2C9, luciferin-H conversion, luminescence; stronger effect = higher value; factor 1 = untreated enzyme, 0 = blocked;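 active = activation factor of 2 or more for CYP2C9 at a 5 µM dose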;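 also: 0 = sulfaphenazole-blocked wells and 1 = vehicle-only wells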
CYP2C9 inh – human CYP2C9 inhibition; hit rate 20% among 96,000; inhibition, % at 5 µM; CYP2C9 Supersomes, luciferin-H conversion, luminescence; P11712;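 active = blocking of liver enzyme CYP2C9 beyond about 50% at 5 µM, limit read from the data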
sEH act – soluble epoxide hydrolase (human) activation. P34913. purified human sEH enzymatic activity, activator screen. activation, % at 2 µM. hit rate 0.04% among 91,000. AID 717; in the data active = activation above about 37%
CYP2C19 inh – inhibitors of human CYP2C19 | P33261 | CYP2C19 Supersomes, luciferin-H EGE luminescence, 30 min | inhibition, % at 5 µM | hit rate 21% among 96,000 | AID 778;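 active = CYP2C19 inhibition above a set limit at 5 µM in the primary screen, cut at about 50% in these data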;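 also: plate controls were negative control wells for no effect and 2.5 mM tranylcypromine positive control for full effect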
CYP2C19 act – activators of human cytochrome P450 2C19; P33261; recombinant CYP2C19, luciferin-H EGE luminescence; stronger effect = higher value; 0 = fully inhibited enzyme, 1 = untreated enzyme; activation factor at 5 µM; 96,000 tested, under 10 active; AID 1025;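 active = activation factor of at least 2 at 5 µM in the primary screen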;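 also: 0 = wells with 2.5 mM tranylcypromine and 1 = vehicle-only wells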
An asterisk follows results filed as active; nt = no result shown.

SMILES	sEH inh	CYP2C9 activ	CYP2C9 inh	sEH act	CYP2C19 inh	CYP2C19 act
C=CCn1c(=O)n(CCOC)c(=O)c2sc3ccccc3c21	6.7	0.9	10.8	-7.6	11.0	0.9
CCN(CC)CCNC(=O)c1ccccc1C(=O)c1ncc[nH]1	-7.0	0.8	20.6	6.4	13.8	0.9
CN(c1cccc(NC(=O)CN(c2ccc(C34CC5CC(CC(C5)C3)C4)cc2)S(C)(=O)=O)c1)S(C)(=O)=O	1.3	0.5	54.5*	1.1	17.3	0.8
O=C(Cc1ccc(Cl)cc1)Nc1ccccc1N1CCOCC1	8.1	0.6	40.9	-5.5	84.1*	0.2
O=C(O)C1C(c2ccccc2)C(C(=O)Oc2ccccc2)C1c1ccccc1 (stereo unspecified)	0.8	1	2.2	-3.0	-6.1	1.1
O=[n+]1c2c(n([O-])c3cc(Cl)ccc31)CCCC2	-10.8	0.8	17.2	11.3	1.8	1
O=C(c1ccc(NC(=O)C2(c3ccccc3)CCOCC2)cc1)N1CCOCC1	-7.9	1.2	-16.0	13.7	-15.6	1.2
CC12CCC(C(=O)N3CCc4ccccc43)(CC1=O)C2(C)C (stereo unspecified)	4.1	0.4	58.2*	-4.7	44.5	0.6
CCS(=O)(=O)NCCCc1ccccc1	-16.9	1.2	-21.7	14.0	1.0	1
C/C(=N\NC(=O)c1[nH]c2c([N+](=O)[O-])cc(C)cc2c1-c1ccccc1)c1cccnc1	7.5	0.7	30.0	-4.2	62.3*	0.4
Clc1ccc(-c2cc(CSc3cccc(Cl)c3)on2)cc1	nt	0.5	45.4	nt	75.4*	0.2
COCCNC(=O)CN(Cc1ccc(Cl)cc1)S(C)(=O)=O	-0.5	1.1	-12.4	-1.5	16.0	0.8
CCOc1cc(N2CCOCC2)c(OCC)cc1NC(=O)CCS(=O)(=O)c1ccc(Cl)cc1	4.0	0.9	8.1	-5.3	7.5	0.9
C=CCOc1nc(-c2ccncc2)nc2ccccc12	-9.2	0.4	63.8*	8.1	78.7*	0.2
Cc1cc(C)c(C)c(S(=O)(=O)NCc2ccco2)c1C	-4.1	1.9	-94.3	4.5	27.5	0.7
CC(C)c1nnc(SCC(=O)NCc2ccc3c(c2)OCO3)n1C	-14.8	nt	nt	17.5	nt	nt
CCOC(=O)c1[nH]c2ccc(OC)cc2c1NS(=O)(=O)c1ccc(OC)cc1OC	1.0	0.3	66.9*	-1.5	57.4*	0.4
CCOC(=O)C1CCN(C(=O)CN(c2cc(OC)ccc2OC)S(=O)(=O)c2ccccc2)CC1	nt	0.6	44.6	nt	16.7	0.8
CC1(C)Cc2ccccc2-c2nnc(SCC(=O)N3CCc4ccccc43)n21	4.7	0.5	53.2*	-1.5	41.0	0.6
COc1ccc(-n2nc(N)c3c(=O)oc(N(C)C)nc32)cc1	-0.1	0.8	21.1	2.1	40.5	0.6
Cc1ccccc1CN(c1ccc(C(=O)Nc2ccccc2C(=O)NCc2ccco2)cc1)S(C)(=O)=O	0.7	0.2	83.0*	1.3	98.7*	0
CC(c1nnc(SCC(=O)NC(=O)NCc2ccco2)n1-c1ccc(Cl)cc1)N(C)C (stereo unspecified)	nt	0.8	20.9	nt	17.0	0.8
C/C(CC(O)c1ccc2ccccc2n1)=N/O (stereo unspecified)	3.9	0.9	8.4	-1.3	1.4	1
Cc1ccc(CSc2sc(C(=O)c3ccccc3)c(N)c2C#N)cc1	-2.7	0.4	61.3*	0.7	30.8	0.7
COc1ccc(NC(=O)CC2C(=O)N(c3cccc(OC)c3)C(=O)N2CCC(C)C)cc1 (stereo unspecified)	-8.1	0.4	62.4*	7.5	65.5*	0.3
SMILES	sEH inh	CYP2C9 activ	CYP2C9 inh	sEH act	CYP2C19 inh	CYP2C19 act
CCOC(=O)c1cnc(SC2CC(=O)N(c3cccc(OC)c3)C2=O)nc1N (stereo unspecified)	-3.4	0.3	72.8*	4.1	35.5	0.6
CSc1ccccc1NC(=O)c1ccncc1	4.0	1	-0.3	-5.7	66.0*	0.3
CCN1CCN(S(=O)(=O)c2cccc([N+](=O)[O-])c2)CC1	-2.5	0.7	32.8	3.6	6.4	0.9
C=CCn1c(SC/C=C/c2ccccc2)nnc1-c1sc(N)nc1C	-5.0	0.6	38.2	8.8	41.0	0.6
C=CCNS(=O)(=O)c1ccc2nsnc2c1	nt	0.9	14.3	nt	22.8	0.8
Clc1ccc(SCc2cc(-c3ccccc3)on2)cc1	9.0	1.2	-19.4	-7.1	90.4*	0.1
Cc1nc2cc(C(F)(F)F)ccc2n1C1CCN(CC(=O)NC(C)(C)C)CC1	-3.8	0.9	12.4	2.5	32.8	0.7
Cc1ccc(S(=O)(=O)N2CCN(C3CC(=O)N(CCc4ccccc4)C3=O)CC2)cc1C (stereo unspecified)	nt	1.5	-46.5	nt	50.4*	0.5
Cc1ccc(NC(=O)c2ccc(-n3cncn3)c([N+](=O)[O-])c2)cc1	-13.6	0.1	91.3*	13.1	100.3*	0
Cc1sc2nc(CN(Cc3cccs3)C(=O)C3CC3)[nH]c(=O)c2c1C	5.2	0.1	88.4*	-6.7	97.4*	0
COc1ccc(NC(=O)NC(C(F)(F)F)C(F)(F)F)cc1	nt	1.1	-9.5	nt	3.4	1
CC(C)(C)C(=O)Nc1sc2c(c1C#N)CCCCC2	-4.2	nt	nt	4.2	nt	nt
CC1(C)Cc2c(c(N3CCOCC3)nc3sc4c(=O)[nH]cnc4c23)CS1	4.4	0.8	24.2	-1.2	-9.3	1.1
Clc1ccc(-c2nn3cnnc3s2)c(Cl)c1	nt	0.7	29.4	nt	88.6*	0.1
COc1ccc(CNC(=O)c2cccc(N(C)C)c2)cc1	18.6	1.5	-46.0	-14.1	38.4	0.6
Cc1ccccc1CN(c1ccc(C(=O)Nc2ccccc2C(=O)N2CCCC2)cc1)S(C)(=O)=O	-6.0	0.1	91.3*	5.0	98.9*	0
CN(C(=O)c1cc2sccc2n1C)C1CCCCC1	12.0	0.8	21.4	-8.7	73.9*	0.3
Cc1ccc(-c2nnn(CC(=O)NCCc3ccc4c(c3)OCO4)n2)o1	15.4	0.1	89.2*	-15.8	60.0*	0.4
COC(=O)c1ccc(C(=O)OC)c(NS(=O)(=O)c2ccc(NC(C)=O)cc2)c1	nt	0.1	89.9*	nt	61.7*	0.4
O=C(CC1(O)C(=O)N(Cc2ccccc2)c2ccccc21)c1ccc2c(c1)OCO2 (stereo unspecified)	2.4	0.8	19.7	-2.3	12.3	0.9
O=C(OCc1nnc(-c2ccccc2)o1)c1ccco1	-11.3	0.9	6.5	9.8	18.1	0.8
COc1ccc(Br)cc1CNC(=O)CCc1nc(-c2ccc(C)cc2)no1	-4.3	0.9	10.3	4.6	5.1	0.9
Cc1ccc(C(=O)Nc2ncnc3sc4c(c23)CCCCC4)cc1	0.0	0.8	21.2	-2.9	36.2	0.6
COC(=O)c1ccc(Sc2ccc(C)cc2)c(N)c1	-1.6	0.7	31.4	0.5	35.3	0.6
O=S(=O)(NCCOC12CC3CC(CC(C3)C1)C2)c1cccc2nsnc12	-6.1	1.3	-31.3	8.6	96.9*	0
